Inconclusive results are not listed. Entries that show only a call come without a potency. Active and inactive are the calls of the source. Calls come from the whole dose curve.

We go through 18 compounds from PubChem BioAssay (NCATS).
Potency is the fitted concentration of half-maximal effect.

Sequence of Nucleoprotein (Lymphocytic choriomeningitis virus (strain Armstrong)) (P09992 whole entry, looked up): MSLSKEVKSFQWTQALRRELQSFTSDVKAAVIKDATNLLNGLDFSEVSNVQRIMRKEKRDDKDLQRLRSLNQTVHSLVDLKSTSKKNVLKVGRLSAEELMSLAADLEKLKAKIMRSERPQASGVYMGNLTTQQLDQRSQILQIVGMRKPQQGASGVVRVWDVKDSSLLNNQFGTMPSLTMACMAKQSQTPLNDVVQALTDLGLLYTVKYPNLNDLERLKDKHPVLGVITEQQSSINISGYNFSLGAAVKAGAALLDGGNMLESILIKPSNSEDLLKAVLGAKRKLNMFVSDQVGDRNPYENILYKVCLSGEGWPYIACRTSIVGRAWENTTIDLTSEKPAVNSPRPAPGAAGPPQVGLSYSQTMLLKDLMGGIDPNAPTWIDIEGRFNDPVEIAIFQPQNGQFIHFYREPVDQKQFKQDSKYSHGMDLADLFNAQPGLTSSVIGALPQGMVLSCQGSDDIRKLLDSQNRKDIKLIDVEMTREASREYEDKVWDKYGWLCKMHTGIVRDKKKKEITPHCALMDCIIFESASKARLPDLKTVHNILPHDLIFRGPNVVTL

The assay addresses Nucleoprotein (Lymphocytic choriomeningitis virus (strain Armstrong)) (UniProt P09992). The assay is described as follows: qHTS for Inhibitors of the Functional Ribonucleoprotein Complex (vRNP) of Lymphocytic Choriomeningitis Arenaviruses (LCMV): LCMV Primary Screen - GLuc reporter signal (AID 1347086). Note: nearly all actives have a fitted effect of over 70% in size. The following applies: LCMV minigenome vRNP cell assay, Gaussia luciferase reporter; series mostly up to 57.5 µM. Background: In qHTS, concentration-response curves come from the screen itself.
Consider `Cc1ccc(N(CC2=NCCN2)c2cccc(O)c2)cc1`, for which the Potency result was “inactive”.

With `CC1(C)OC(=O)Nc2ccc(Br)cc21`, the Potency result is “inactive”.

Take `CCCCC1C(=O)N(c2ccccc2)N(c2ccccc2)C1=O`: the Potency entry is “inactive”.

For the compound `Clc1ccc(Cn2c(CN3CCCC3)nc3ccccc32)cc1`, the Potency result was “inactive”.

On to `NC(=O)CCCCC1CCSS1` (stereo not drawn), for which the Potency result was “inactive”.

As to `CO[C@@H]1[C@@H](O[C@@H]2O[C@H](C)[C@@H](O[C@H]3C[C@@](C)(O)[C@@H](O)[C@H](C)O3)[C@H](N(C)C)[C@H]2O)[C@@H](CC=O)C[C@@H](C)[C@@H](O[C@@H]2CC[C@H](N(C)C)[C@@H](C)O2)/C=C/C=C/C[C@@H](C)OC(=O)C[C@H]1OC(C)=O`, the Potency result is “inactive”.

For `NC1(c2ccc(-c3nc4ccn5c(=O)[nH]nc5c4cc3-c3ccccc3)cc2)CCC1`, the Potency was 3.06 µM (active).

Consider `CCN(CC)CCSC(=O)C(c1ccccc1)c1ccccc1`, for which the Potency result is “inactive”.

For the compound `NCc1ccccc1Sc1ccccc1CO`, the Potency entry is “inactive”.

As for `Cc1ccc(/C(=C\CN2CCCC2)c2ccccn2)cc1`, the Potency entry is “inactive”.

For `C#C[C@]1(OC(C)=O)CC[C@H]2[C@@H]3CCC4=C[C@@H](OC(C)=O)CC[C@@H]4[C@H]3CC[C@@]21C`, the Potency entry is “inactive”.

Turning to `CCOC(=O)C(=O)c1csc(NC=O)n1`, the Potency entry is “inactive”.

In the case of `C=CCc1ccccc1OCC(O)CNC(C)C` (stereo not drawn), the Potency result was “inactive”.

On to `CO/N=C(/C(=O)N[C@@H]1C(=O)N2C(C(=O)O)=C(Cn3nnc(C)n3)CS[C@H]12)c1csc(N)n1`, for which the Potency entry was “inactive”.

In the case of `NC(=O)Cc1cccc(C(=O)c2ccccc2)c1N`, the Potency entry was “inactive”.

As for `OC(CN1CCC(Cc2ccc(F)cc2)CC1)c1ccc(Cl)cc1` (stereo not drawn), the Potency entry was “inactive”.

Consider `CC(C)CCCC(C)N` (stereo not drawn), for which the Potency entry was “inactive”.

Consider `CC(O)COc1ccccc1` (stereo not drawn), for which the Potency result is “inactive”.
